Test results taken from PubChem BioAssay.
Calls of active or inactive are those of the source.

Tests used:
[1] = system: Human papillomavirus type 1a protein E7 (residues 44-93); assay: HPV1a E7 fragment binders on microarrays, primary screen, biochemical, small-molecule microarray, residues 44-93, 635 nm fluorescence (AID 1108); conditions: small-molecule microarray binding, fluorescence 635 nm; higher = more signal;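 also: E7 fragment applied at 1 µg/mL in TBST for 1 h at 4 C; score combines spot fluorescence with its signal to noise ratio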
[2] = modulators of HCV replicon luciferase signal, primary screen, HCV replication inhibitor project, Huh7 cells, luciferase reporter (AID 1109); conditions: 48 h, higher = more signal;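 also: huh7 hepatoma cells harbouring a luciferase neomycin HCV replicon reporter; luciferase luminescence as measure of HCV replicon replication; test concentration not given here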
[3] = target: Left-right determination factor 2 (Homo sapiens) (UniProt O00292); assay: LEFTY2 binders on small-molecule microarrays, primary screen, biochemical, small-molecule microarray, 635 nm fluorescence scan (AID 1110); conditions: LEFTY2 binding, higher = more signal
Left-right determination factor 2 (Homo sapiens), sequence (O00292 whole entry, looked up): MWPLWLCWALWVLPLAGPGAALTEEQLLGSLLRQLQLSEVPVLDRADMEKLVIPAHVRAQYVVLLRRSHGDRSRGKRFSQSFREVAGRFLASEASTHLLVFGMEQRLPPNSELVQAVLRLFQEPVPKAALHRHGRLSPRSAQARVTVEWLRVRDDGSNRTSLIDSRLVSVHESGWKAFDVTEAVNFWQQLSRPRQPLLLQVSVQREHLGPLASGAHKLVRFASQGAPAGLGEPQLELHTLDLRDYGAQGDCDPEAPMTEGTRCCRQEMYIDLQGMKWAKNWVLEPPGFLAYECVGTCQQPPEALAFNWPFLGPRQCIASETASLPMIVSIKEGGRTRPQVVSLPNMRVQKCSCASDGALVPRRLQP

[4] = target: Calmodulin-1 (Homo sapiens) (UniProt P0DP23); assay: CALM1 binders on microarrays, EGTA buffer, profiling panel, biochemical, small-molecule microarray, Cy5-labelled CALM1 (AID 1111); conditions: Cy5-CALM1 binding fluorescence, higher = more signal;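 also: labelled calmodulin applied in Tris saline Tween buffer holding calcium plus EGTA and DTT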
[5] = target: Calmodulin-1 (Homo sapiens) (UniProt P0DP23); assay: calcium-bound CALM1 binders on microarrays, profiling panel, artefact control for SMM control-protein annotation, biochemical, small-molecule microarray, Cy5-labelled CALM1, plus calcium (AID 1112); conditions: Cy5-CALM1 binding fluorescence, higher = more signal;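 also: score merges spot fluorescence with signal to noise from triplicate slides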
[6] = small-molecule microarray binders of probe aWnt5a, primary screen, biochemical, biotinylated probe, 635/667 nm fluorescence (AID 1113); conditions: higher = more signal;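 also: score merges 667 nm fluorescence intensity with signal-to-noise per printed feature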
[7] = small-molecule microarray binders of probe aShh, primary screen, biochemical, biotinylated probe, 635/667 nm fluorescence (AID 1114); conditions: higher = more signal;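 also: probe is biotin-labelled aShh protein from a stem cell growth factor screen; measures binding of labelled protein to compounds printed on the slide; score merges feature fluorescence at 667 nm with signal-to-noise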
[8] = small-molecule microarray binders of probe aNog, primary screen, biochemical, biotinylated probe, 635/667 nm fluorescence (AID 1115); conditions: higher = more signal;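 also: probe is biotinylated aNog protein used at 0.15 µg/mL for 1 h at 4 C; z-score combines 667 nm fluorescence of each spot with its signal to noise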
[9] = target: Torsin-1A-interacting protein 1 (Homo sapiens) (UniProt Q5JTV8); assay: LAP1 binders from COS7 cell lysate, primary screen, small-molecule microarray, 635/667 nm fluorescence (AID 1116); conditions: COS7-hLAP1 lysate binding, 635 nm fluorescence, higher = more signal
Torsin-1A-interacting protein 1 (Homo sapiens), sequence (Q5JTV8 whole entry, looked up): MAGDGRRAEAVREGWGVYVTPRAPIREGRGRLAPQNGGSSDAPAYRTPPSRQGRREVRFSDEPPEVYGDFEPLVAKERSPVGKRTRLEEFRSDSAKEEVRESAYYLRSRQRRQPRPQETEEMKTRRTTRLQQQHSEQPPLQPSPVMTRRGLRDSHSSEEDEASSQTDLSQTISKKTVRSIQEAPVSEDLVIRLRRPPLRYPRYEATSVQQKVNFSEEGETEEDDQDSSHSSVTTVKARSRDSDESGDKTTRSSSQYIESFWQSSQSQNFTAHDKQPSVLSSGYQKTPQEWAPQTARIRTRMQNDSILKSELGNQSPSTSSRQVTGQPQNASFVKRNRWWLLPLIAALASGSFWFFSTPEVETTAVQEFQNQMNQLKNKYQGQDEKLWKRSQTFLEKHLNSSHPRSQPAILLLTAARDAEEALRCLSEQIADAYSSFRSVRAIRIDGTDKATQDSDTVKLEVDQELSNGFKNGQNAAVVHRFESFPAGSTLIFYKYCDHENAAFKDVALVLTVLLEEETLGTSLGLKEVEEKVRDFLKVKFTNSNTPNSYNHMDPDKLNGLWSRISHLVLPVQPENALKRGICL

[10] = target: Alpha-bungarotoxin (Bungarus multicinctus) (UniProt P60615); assay: alpha-bungarotoxin binders on microarray, profiling panel, artefact control for SMM control protein annotation, biochemical, small-molecule microarray, Alexa647 label, 635/667 nm fluorescence (AID 1117); conditions: alpha-BTX-A647 binding fluorescence, higher = more signal
Alpha-bungarotoxin (Bungarus multicinctus), sequence (P60615 whole entry, looked up): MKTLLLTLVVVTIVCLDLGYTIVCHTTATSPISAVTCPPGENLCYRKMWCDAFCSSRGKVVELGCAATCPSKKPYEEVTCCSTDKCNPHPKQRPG

[11] = target: Albumin (Bos taurus) (UniProt P02769); assay: bovine serum albumin binders on microarray, profiling panel, artefact control for SMM control protein annotation, biochemical, small-molecule microarray, Alexa647 label, 635/667 nm fluorescence (AID 1118); conditions: BSA-A647 binding, fluorescence 635 nm, higher = more signal;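 also: score merges 667 nm emission intensity and signal-to-noise per printed compound spot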
Albumin (Bos taurus), sequence (P02769 whole entry, looked up): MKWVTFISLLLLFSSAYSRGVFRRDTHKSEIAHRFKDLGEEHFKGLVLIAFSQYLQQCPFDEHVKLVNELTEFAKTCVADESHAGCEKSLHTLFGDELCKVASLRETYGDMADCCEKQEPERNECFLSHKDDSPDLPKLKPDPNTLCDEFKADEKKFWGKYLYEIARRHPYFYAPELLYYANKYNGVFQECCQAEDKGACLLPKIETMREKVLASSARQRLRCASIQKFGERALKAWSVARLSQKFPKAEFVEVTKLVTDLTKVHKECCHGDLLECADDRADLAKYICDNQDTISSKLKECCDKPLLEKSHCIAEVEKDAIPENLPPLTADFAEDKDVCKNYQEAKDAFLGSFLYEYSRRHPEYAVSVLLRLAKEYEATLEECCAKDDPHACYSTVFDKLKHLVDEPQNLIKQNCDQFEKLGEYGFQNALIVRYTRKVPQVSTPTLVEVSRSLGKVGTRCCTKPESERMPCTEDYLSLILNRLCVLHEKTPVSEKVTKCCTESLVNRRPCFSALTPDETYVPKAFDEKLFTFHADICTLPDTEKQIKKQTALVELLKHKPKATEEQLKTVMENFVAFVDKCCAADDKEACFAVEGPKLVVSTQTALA

[12] = small-molecule microarray binders of probe aXIP, primary screen, biochemical, NeuroSMM set, 635/667 nm fluorescence (AID 1119); conditions: higher = more signal, called active from +8 up or from −8 down;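 also: probe is the protein aXip251-270 applied at 1 µg/mL to compound-printed slides; binding of probe to printed compounds measured as 667 nm fluorescence plus signal to noise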
[13] = small-molecule binders of probe aNOTCH3, primary screen, biochemical, small-molecule microarray, 635/667 nm fluorescence (AID 1120); conditions: higher = more signal;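 also: probe is a biotin-tagged antibody raised against NOTCH3 rather than NOTCH3 protein; score merges spot fluorescence near 667 nm with spot signal to noise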
[14] = small-molecule binders of probe aNOTCH2, primary screen, biochemical, small-molecule microarray, 635/667 nm fluorescence (AID 1121); conditions: higher = more signal;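 also: score merges feature fluorescence read at 667 nm with its signal to noise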
[15] = target: Carbonic anhydrase 2 (Homo sapiens) (UniProt P00918); assay: CAII small-molecule binders, profiling panel, biochemical, small-molecule microarray, Alexa647-labelled CAII (AID 1122); conditions: CAII-A647 binding fluorescence, higher = more signal
[16] = COS7 lysate on small-molecule microarray, probe aHis, 635 nm (AID 1123); conditions: COS7 cell lysate, fluorescence, higher = more signal;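 also: z-score combines 667nm fluorescence intensity with signal-to-noise per printed compound spot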
[17] = compound binding in COS7 lysate, probe aLAP1, primary screen, cell lysate, small-molecule microarray (AID 1124); conditions: probe aLAP1, fluorescence, higher = more signal;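 also: lysate comes from COS7 cells expressing LAP1 and is applied at 0.3 µg/mL; score merges spot fluorescence near 667 nm with signal-to-noise over triplicate slides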
[18] = system: Sam68 (KHDRBS1); assay: Sam68 small-molecule binders, primary screen, biochemical, small-molecule microarray, 635 nm fluorescence (AID 1125); conditions: small-molecule microarray binding, higher = more signal;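 also: score merges 667 nm channel intensity with signal to noise over triplicate slides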
[19] = system: Chordin-like protein 2 (CHRDL2); assay: CHRDL2 small-molecule binders, primary screen, biochemical, small-molecule microarray, 635 nm fluorescence (AID 1126); conditions: small-molecule microarray binding, fluorescence 635 nm; higher = more signal;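 also: printed compound slides probed with Chrdl2 protein at 4 µg/mL for 1 h at 4 C; score merges 667 nm emission intensity with signal to noise over three replicate slides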
[20] = target: Concanavalin-A (Canavalia ensiformis) (UniProt P02866); assay: ConA small-molecule binders, primary screen, artefact control for SMM control protein annotation, biochemical, small-molecule microarray, Alexa647 label, 635 nm (AID 1127); conditions: ConA-A647 binding fluorescence, higher = more signal;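 also: z combines 667 nm emission intensity with signal-to-noise across three replicate slides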
Concanavalin-A (Canavalia ensiformis), sequence (P02866 whole entry, looked up): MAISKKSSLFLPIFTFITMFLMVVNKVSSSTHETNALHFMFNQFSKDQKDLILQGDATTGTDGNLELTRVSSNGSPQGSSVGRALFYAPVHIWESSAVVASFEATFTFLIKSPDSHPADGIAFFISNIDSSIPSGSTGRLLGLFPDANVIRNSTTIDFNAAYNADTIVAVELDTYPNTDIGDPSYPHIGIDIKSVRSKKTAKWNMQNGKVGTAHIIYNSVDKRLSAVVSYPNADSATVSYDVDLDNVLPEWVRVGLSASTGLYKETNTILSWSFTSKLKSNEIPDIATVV

| SMILES | composite z-score [1] | z-score [2] | composite z-score [3] | composite z-score [4] | composite z-score [5] | composite z-score [6] | composite z-score [7] | composite z-score [8] | composite z-score [9] | composite z-score [10] | composite z-score [11] | composite Z-score [12] | composite z-score [13] | composite z-score [14] | composite z-score [15] | composite z-score [16] | composite z-score [17] | composite z-score [18] | composite z-score [19] | composite z-score [20] |
| --- | --- | --- | --- | --- | --- | --- | --- | --- | --- | --- | --- | --- | --- | --- | --- | --- | --- | --- | --- | --- |
| COCCOC(=O)N1C(=O)[C@@]2(c3cc(C#Cc4ccc(OC)cc4)ccc31)[C@H](C(=O)Nc1nc3ccccc3s1)[C@H]1C(=O)O[C@H](c3ccccc3)[C@H](c3ccccc3)N1[C@@H]2c1ccc(OCCO)cc1 | 1.17 | -2.19 | 0.785 | 0.762 | -0.621 | -0.0704 | -0.223 | -0.268 | 0.179 | 1 | -0.0497 | 0.308 (inactive) | 0.0493 | -0.0539 | 0.458 | 0.757 | -0.38 | 1.31 | 0.68 | 1.16 |
| O=C1O[C@H](c2ccccc2)[C@H](c2ccccc2)N2[C@H]1[C@@H](C(=O)Nc1nc3ccccc3s1)[C@]1(C(=O)Nc3ccc(C#CC4(O)CCCCCC4)cc31)[C@H]2c1ccccc1OCCO | 1.37 | -2.69 | 0.561 | 1.04 | -0.243 | 0.0068 | 0.0469 | 0.345 | 1.34 | 0.0934 | 0.743 | -0.305 (inactive) | 0.0459 | -0.0454 | 0.461 | 1.82 | 0.398 | 1.3 | 0.413 | 1.07 |
| COC(=O)c1cn(C[C@@H](Cc2ccccc2)NC(=O)N[C@H](CO)CCc2oc(C(C)=O)c(C(=O)OC)c2C(=O)OC)nn1 | 0.303 | -0.407 | 0.993 | -0.335 | -0.616 | 0.02 | -0.283 | -0.0789 | 0.862 | 0.177 | -0.0181 | 0.055 (inactive) | 0.134 | -0.128 | 0.182 | 0.5 | 0.421 | 1.01 | 1.15 | 0.299 |
| Cc1ccc(S[C@]2(C(=O)NCC(F)(F)F)CC(=O)N(Cc3ccccc3)[C@@H]2c2ccc(CO)cc2I)cc1 | 0.503 | -2.48 | -0.842 | -0.0153 | 0.517 | -0.0203 | -0.0362 | 0.358 | 0.349 | 1.36 | 0.132 | 0.184 (inactive) | -0.212 | -0.183 | 0.679 | 1.21 | 1.57 | 0.0687 | -0.151 | -0.203 |
| CCCCO[C@H]1C[C@H]2C(I)=C[C@@H]1C(=O)[C@]21CO1 | -0.977 | -2.7 | 0.312 | -0.331 | -0.502 | -0.0735 | -0.0866 | 0.0327 | -0.243 | -0.0708 | -0.369 | -0.014 (inactive) | -0.0311 | -0.25 | -0.302 | -0.196 | -0.287 | -0.414 | 0.377 | 0.267 |
| CC(C)(C)N1CC=CC23O[C@@H]4C=CCCOC(=O)C4[C@H]2C(=O)N(CCO)[C@@H]3C1=O (stereo not given in full) | -0.282 | 0.361 | -0.475 | -0.504 | -0.511 | -0.0924 | -0.0146 | 0.0417 | -0.108 | 1.37 | -0.0163 | -0.391 (inactive) | -0.13 | 0.226 | 0.282 | -1.09 | -0.155 | -0.889 | -0.267 | -1.39 |
| CCOc1cc(C(O)C2C=CC3C(=O)N(C)C(=O)C3N2Nc2ccccc2)ccc1O (stereo not given) | 1.24 | -0.146 | 0.0031 | 0.796 | -0.211 | -0.0165 | -0.155 | -0.145 | 1.92 | 0.848 | 1.04 | 0.765 (inactive) | 0.194 | 0.0931 | 0.827 | 1.28 | -0.438 | 1.22 | 0.0675 | 0.947 |
| COc1ccc(-c2nc(-c3ccccc3)c3c(c2C)CO[Si]3(C(C)C)C(C)C)cn1 | 0.107 | -1.05 | 0.372 | -0.461 | -0.309 | -0.0405 | 0.0278 | -0.294 | 0.104 | 0.397 | -0.475 | 0.428 (inactive) | -0.126 | -0.0921 | 0.0924 | 0.583 | -0.209 | 0.152 | 0.151 | -0.209 |
